The results in this text go back to PubChem BioAssay AID1822 (The Scripps Research Institute Molecular Screening Center, 2009).

Structures are written as SMILES. Out of some 290,000 compounds screened, about 3,500 (1.2%) were called active. Only a selection was taken, and actives are over-represented in it overall. Values without a mark were called inactive.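 The calls were made as follows: active = inhibition above the campaign mean inhibition over all tested compounds plus 3 SD (cut at about 28% in these data); inactive = the rest.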

This experiment relates to M18 aspartyl aminopeptidase (Plasmodium falciparum 3D7). Nature of the experiment: inhibition of P. falciparum M18 aminopeptidase – biochemical, QFRET, recombinant enzyme, primary screen (AID 1822).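 Also: 0% = plate median of test compound wells and 100% = 2 mM ZnCl2.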 The conditions noted are these: recombinant PfM18AAP, H-Glu-NHMec fluorogenic cleavage; at 7.35 µM; stronger effect = higher value.
`Cc1cccc(NC(=O)N2CC3CC(C2)c2cccc(=O)n2C3)c1` (stereo not given): the inhibition is -2.4%.

Turning to `CCOc1ccc(-c2cc(C)[n+](CCN(CC)CC)c(-c3ccc(OCC)cc3)c2)cc1`, the inhibition was -4.54%.

In the case of `COc1cccc(N2C(=O)NC(=O)/C(=C\c3cn(C)c4ccccc34)C2=O)c1`, the inhibition was 31.5% (active).

As for `COc1cccc(N2C(=O)NC(=O)/C(=C\c3ccc([N+](=O)[O-])s3)C2=O)c1`, the inhibition is 9.11%.

Take `Cc1cccc(N2C(=O)NC(=O)/C(=C\c3cnn(-c4ccccc4)c3)C2=O)c1`: the inhibition is -3.93%.
